# Data published in PubChem BioAssay (NCATS).
# Records with an inconclusive call do not appear. A number with no mark means an inactive call. The source made the active and inactive calls. Calls follow the shape of the dose curve; as a rule, active = well fitted cell-killing curve with a large enough effect; inconclusive = small, poorly fitted or top-dose-only effect, or effect the other way; inactive = no such curve, though single readings can be large or run the other way.
# Assay: Quantitative High-Throughput drug screen in 47 multiple myeloma cell lines against the NCATS MIPE library collection: RPMI8226_ATCC cell viability assay (AID 1919871)
# Conditions: RPMI8226 myeloma viability, CellTiter-Glo ATP luminescence, 48 h; series mostly up to 45.8 µM; viability (% of control): at the top concentration
# Outline: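 Inhibition of viability over 48 h was scored by ATP content (CellTiter-Glo) in 500-cell wells. Zero and full viability were defined by media-only and DMSO-only wells.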
# Also: nearly all actives have a fitted effect of over 30% in size.
# Potency is read from the fitted curve at half-maximal effect.
Structure (SMILES),Potency,viability (% of control)
COc1ccc(OC)c(-c2nnc3ccc(-c4ccc(OC)c(O[C@@H]5CCOC5)c4)nn23)c1,18.7 µM (active),
CNC(=O)c1ccc(-c2cnc3ncc(Cc4ccc5ncccc5c4)n3n2)cc1F,,113%
Cc1nc2ccc(CN(C)c3ccc(C(=O)N[C@@H](CCC(=O)O)C(=O)O)s3)cc2c(=O)[nH]1,,111%
CC(=O)c1c(C)c2cnc(Nc3ccc(N4CCNCC4)cn3)nc2n(C2CCCC2)c1=O,2.09 µM (active),
COc1cc(C)c(Sc2cnc(NC(=O)c3ccc(CNC(C)C(C)C)cc3)s2)cc1C(=O)N1CCN(C(C)=O)CC1 (stereo not drawn),14.8 µM (active),
COC(=O)C1=C(C)NC(C)=C(C(=O)OCCN2CCN(C(c3ccccc3)c3ccccc3)CC2)C1c1cccc([N+](=O)[O-])c1 (stereo not drawn),,120%
COc1cc2c(cc1-c1c(C)noc1C)ncc1[nH]c(=O)n([C@H](C)c3ccccn3)c12,7.43 µM (active),
C1Cc2[nH]nc(-c3nn[nH]n3)c2C1,,109%
CC(=O)Nc1nc(C)c(-c2ccc(Cl)c(S(=O)(=O)NCCO)c2)s1,16.6 µM (active),
Nc1ncnc2c1c(-c1cnc3[nH]ccc3c1)nn2C1CCCC1,0.166 µM (active),
COc1cc(=C2C=c3ccccc3=N2)[nH]c1=Cc1[nH]c(C)cc1C,1.66 µM (active),
Nc1ccn([C@@H]2CS[C@H](CO)O2)c(=O)n1,,126% [at 92.2 µM]
O=C(O)Cn1nnc(-c2cc(N3CCC(Oc4cc(F)ccc4Br)CC3)no2)n1,,128%
C[C@@]12O[C@@H](C[C@]1(O)CO)n1c3ccccc3c3c4c(c5c6ccccc6n2c5c31)CNC4=O,1.32 µM (active),
CN1CCN(c2cc(C(=O)Nc3ccc4c(c3)-c3c(c(C(N)=O)nn3-c3ccc(F)cc3)CC4)c(Cl)cn2)CC1,23.5 µM (active),
Cn1c(CNc2ccc(C(=N)N)cc2)nc2cc(C(=O)N(CCC(=O)O)c3ccccn3)ccc21,,131% [at 23.2 µM]
N#Cc1c(O)c2c(-c3ccc(-c4ccccc4O)cc3)csc2[nH]c1=O,,96.2%
O=C(C=Cc1cccnc1)NCCCCC1CCN(C(=O)c2ccccc2)CC1,0.0935 µM (active),
Cc1c(C)n(Cc2ccc(-c3ccccc3C(=O)O)cc2)c2ccc(C(=O)N[C@@H](C)c3ccc([N+](=O)[O-])cc3)cc12,,89.8%
O=C(O)c1ccc2c(c1)nc(Nc1cccc(Cl)c1)c1ccncc12,18.7 µM (active),
CC1=C(CO)C(=O)O[C@@H]([C@@H](C)[C@H]2CC[C@H]3[C@@H]4C[C@H]5O[C@]56[C@@H](O)C=CC(=O)[C@]6(C)[C@@H]4CC[C@]23C)C1,0.187 µM (active),
Cc1cc(Nc2nc(N[C@@H](C)c3ccc(F)cc3)c(C#N)cc2F)n[nH]1,11.8 µM (active),

# Assay: Quantitative High-Throughput drug screen in 47 multiple myeloma cell lines against the NCATS MIPE library collection: OPM2_DSMZ cell viability assay (AID 1919872)
# Conditions: OPM2 myeloma viability, CellTiter-Glo ATP luminescence, 48 h; series mostly up to 45.8 µM; viability (% of DMSO): at the top concentration
# Outline: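 Approved and investigational drugs from MIPE 4.0 were added by pin tool to 500 cells per well. After 48 hours at 37C, ATP-based CellTiter-Glo luminescence indicated remaining viability.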
Structure (SMILES),Potency,viability (% of DMSO)
Cc1cn(-c2cc(NC(=O)c3ccc(C)c(Nc4nccc(-c5cccnc5)n4)c3)cc(C(F)(F)F)c2)cn1,14.8 µM (active),
CCCCCCCCCC(=O)N[C@@H](Cc1c[nH]c2ccccc12)C(=O)N[C@H](CC(N)=O)C(=O)N[C@@H](CC(=O)O)C(=O)N[C@@H]1C(=O)NCC(=O)N[C@@H](CCCN)C(=O)N[C@@H](CC(=O)O)C(=O)N[C@H](C)C(=O)N[C@@H](CC(=O)O)C(=O)NCC(=O)N[C@H](CO)C(=O)N[C@@H]([C@@H](C)CC(=O)O)C(=O)N[C@@H](CC(=O)c2ccccc2N)C(=O)O[C@@H]1C,,113%
COc1ccc(OC)c(-c2nnc3ccc(-c4ccc(OC)c(O[C@@H]5CCOC5)c4)nn23)c1,23.5 µM (active),
CNC(=O)c1ccc(-c2cnc3ncc(Cc4ccc5ncccc5c4)n3n2)cc1F,,107%
COc1cc(C)c(Sc2cnc(NC(=O)c3ccc(CNC(C)C(C)C)cc3)s2)cc1C(=O)N1CCN(C(C)=O)CC1 (stereo not drawn),20.9 µM (active),
CC(=O)OCCN1C(=O)c2c(C)nc3ccc(S(=O)(=O)N4CCOCC4)cc3c2C1=O,,101%
C1Cc2[nH]nc(-c3nn[nH]n3)c2C1,,108%
CC(=O)Nc1nc(C)c(-c2ccc(Cl)c(S(=O)(=O)NCCO)c2)s1,14.8 µM (active),
Nc1ccc(C(=O)c2cc3c(ccc4ccccc43)[nH]2)cc1,6.62 µM (active),
Nc1ncnc2c1c(-c1cnc3[nH]ccc3c1)nn2C1CCCC1,0.935 µM (active),
COc1cc(=C2C=c3ccccc3=N2)[nH]c1=Cc1[nH]c(C)cc1C,4.18 µM (active),
Nc1ccn([C@@H]2CS[C@H](CO)O2)c(=O)n1,,119% [at 92.2 µM]
O=C(O)Cn1nnc(-c2cc(N3CCC(Oc4cc(F)ccc4Br)CC3)no2)n1,,103%
Cn1cc(-c2[nH]c3cc(NC(=O)[C@H](N)C4CCCCC4)cc4c3c2C=NNC4=O)cn1,7.43 µM (active),
C[C@@]12O[C@@H](C[C@]1(O)CO)n1c3ccccc3c3c4c(c5c6ccccc6n2c5c31)CNC4=O,1.48 µM (active),
CN1CCN(c2cc(C(=O)Nc3ccc4c(c3)-c3c(c(C(N)=O)nn3-c3ccc(F)cc3)CC4)c(Cl)cn2)CC1,26.4 µM (active),
CCCCc1nc2cc(C=CC(=O)NO)ccc2n1CCN(CC)CC,0.833 µM (active),
Cn1c(CNc2ccc(C(=N)N)cc2)nc2cc(C(=O)N(CCC(=O)O)c3ccccn3)ccc21,,104% [at 23.2 µM]
O=C1CCC[C@@H]2[C@H]3CCC[N+]4([O-])CCC[C@@H](CN12)[C@@H]34 (stereo partly drawn),,118%
CC(C)c1ccc(Cn2ccc3c4c(N)nc(NC5CC5)nc4ccc32)cc1,6.62 µM (active),
CC=CC1=C(C(=O)O)N2C(=O)[C@H](NC(=O)[C@H](N)c3ccc(O)cc3)[C@@H]2SC1,,99.2%
Cc1c(C)n(Cc2ccc(-c3ccccc3C(=O)O)cc2)c2ccc(C(=O)N[C@@H](C)c3ccc([N+](=O)[O-])cc3)cc12,,113%
O=C(O)c1ccc2c(c1)nc(Nc1cccc(Cl)c1)c1ccncc12,20.9 µM (active),
Cc1ccc2nc(NC(=O)CSc3nc4c(c(=O)n3-c3ccccc3)SCC4)sc2c1,20.9 µM (active),
CC1=C(CO)C(=O)O[C@@H]([C@@H](C)[C@H]2CC[C@H]3[C@@H]4C[C@H]5O[C@]56[C@@H](O)C=CC(=O)[C@]6(C)[C@@H]4CC[C@]23C)C1,0.296 µM (active),
Cc1cc(Nc2nc(N[C@@H](C)c3ccc(F)cc3)c(C#N)cc2F)n[nH]1,4.69 µM (active),
